Consider 95 compounds from PubChem BioAssay AID588413 (Sanford-Burnham Center for Chemical Genomics, 2011).

Out of some 340,000 compounds screened, about 2,500 (0.74%) were called active. The full list was thinned out, with actives kept by preference. Unmarked numbers belong to inactive results.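 How the source made its calls: active means inhibition above about 55% (limit read from the data); inactive means the rest.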

This experiment can be described thus: Gli-Sufu pathway antagonists, primary screen, luciferase luminescence, Sufu-KO-LIGHT cells, uHTS (AID 588413).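 Further: 0% = DMSO-treated cells and 100% = wells with medium but no cells.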 To be noted: Sufu-KO-LIGHT fibroblasts, Gli luciferase reporter luminescence; at 5 µM; active compounds read high. In general terms: Reporter assays use an easily measured gene product as a stand-in for the process of interest.
Regarding `CCc1ccc[n+](-c2nc([O-])sc2C=O)c1`, the inhibition (as a rule, the drop in the measured response relative to a control, in per cent) is 6.64%.

Turning to `COc1ccc(C(=O)NC2CC(C)(C)Cc3c2cnn3-c2ccccc2C)o1` (stereo not given), the inhibition is 3.2%.

On to `COc1ccc(OC(C)C(=O)Nc2cccnc2)cc1` (stereo not given), for which the inhibition was -1.18%.

Take `Cc1nn(Cc2ccc(F)cc2)c(C)c1NC(=O)c1noc2c1CCc1ccccc1-2`: the inhibition is 6.19%.

Take `Cc1nc2nc[nH]n2c(=O)c1C/C=C/c1ccccc1`: the inhibition was 26.2%.

In the case of `COc1ccc(CS(=O)/C(Cl)=C(/Cl)C(=O)Nc2ccc(OC)nc2)cc1` (stereo not given), the inhibition was 68.1% (active).

On to `COc1ccc(OC)c(C2C3=C(N=c4s/c(=C\c5cccc(O)c5)c(=O)n42)c2ccccc2CC3)c1` (stereo not given), for which the inhibition was -4.15%.

Turning to `CN1C2CCC1CC(NC(=O)c1ccc([N+](=O)[O-])cc1)C2` (stereo not given), the inhibition was -0.59%.

Turning to `CC(=O)c1cc(NC(=O)c2ccccc2)c(=O)oc1/C=C/N(C)C`, the inhibition was 8.24%.

Turning to `C[C@]1(C(=O)NCCc2c[nH]c3ccccc23)C=C[C@@H](Cc2ccccc2)N1C(=O)c1ccccc1`, the inhibition is 6.62%.

`CC(C)C(C)NC(=O)COc1nc2ccccc2nc1N(C)C1CCCCC1` (stereo not given): the inhibition was -2.52%.

In the case of `CC(=O)c1cc2c(cc1NC(=O)CN1CCCCCC1)OCO2`, the inhibition is -2.2%.

With `CC(C)c1ccc(S(=O)(=O)N2CCN(C(=O)c3ccc(N4CCCC4)c([N+](=O)[O-])c3)CC2)cc1`, the inhibition was -1.24%.

Turning to `COC(=O)c1cc(=O)n(-c2c(Cl)cc(C(F)(F)F)cc2Cl)[nH]1`, the inhibition was 5.78%.

For the compound `N#C/C=C/N1CCN(Cc2ccc3c(c2)OCO3)CC1`, the inhibition was 1.76%.

For `Cc1ccc(S(=O)(=O)NC(C)C(=O)Nc2ccccc2C(=O)N2CCCC2)cc1` (stereo not given), the inhibition was 95% (active).

As to `CC(=O)c1cccc(NC(=O)c2cc(C)nn2-c2ccccc2)c1`, the inhibition was 5.19%.

As to `CN1CCN(C(=O)N2c3ccccc3CCc3ccccc32)CC1`, the inhibition is 0.29%.

For `C/C(CC(=O)N1CCN(C=O)CC1)=N\NC(=O)c1ccc(Br)cc1`, the inhibition was 3.23%.

As to `COc1ccc(S(=O)(=O)N2CCCC(C(=O)NCCCn3ccnc3)C2)cc1OC` (stereo not given), the inhibition is 15.1%.

Consider `CCOc1cccc(/C=N/N2C(=O)CSC2=S)c1O`, for which the inhibition was -1.42%.

For `O=C(Nc1ccnn1C1CCN(Cc2cccc(OCCO)c2)CC1)C1CCCC1`, the inhibition is 10.8%.

In the case of `CCOC(=O)c1ccc(NC(=O)Cc2cccs2)cc1`, the inhibition is -48%.

`COc1ccc2c(c1)CCNC2Cc1ccc(OC)c(O)c1` (stereo not given): the inhibition is 7.38%.

Consider `CCN(CC(=O)Nc1c(F)cccc1F)C(=O)c1ccc(Sc2nncn2C)c([N+](=O)[O-])c1`, for which the inhibition is 31.3%.

As to `Cc1cc(NC(=O)c2cccc(N3C(=O)CCC3=O)c2)no1`, the inhibition was 98.8% (active).

For the compound `COc1ccc(/C(C)=N\NC(=O)c2ccc(-c3ccccc3)cc2)c(F)c1`, the inhibition was 2.32%.

Consider `Oc1c(CN2CCN(c3ccc(F)cc3)CC2)cc(Cl)c2cccnc12`, for which the inhibition was 92.7% (active).

As for `COc1ccc2nc(SCC(=O)Nc3c(C)cc(C)cc3C)[nH]c2c1`, the inhibition is 82.7% (active).

`CC(=O)Nc1ccc(Nc2c3ccccc3nc3ccccc23)cc1`: the inhibition was 75% (active).

`Clc1cc(-c2ccc(/C=N/n3cnnc3)o2)ccc1Br`: the inhibition was 3.67%.

As to `CCN1/C(=C/c2ccc3ccc(C)cc3[n+]2CC)Sc2ccccc21`, the inhibition was 79.4% (active).

For the compound `CCC1CCCCN1C(=S)NC(=O)c1ccco1` (stereo not given), the inhibition was 3.37%.

Consider `Cc1ccc(S(=O)(=O)NCCC(c2ccccc2)c2ccccc2)cc1C(=O)O`, for which the inhibition is -19.2%.

Regarding `O=C(NCCS(=O)(=O)NCc1ccc(Cl)cc1)c1ccccc1`, the inhibition was -12.9%.

Take `CCCC1=Nc2cc(C(=O)NCc3ccco3)ccc2Sc2ccccc21`: the inhibition is 65.9% (active).

With `CCCCNC(=O)C1CCC(CNS(=O)(=O)c2ccc(NC(C)=O)cc2)CC1` (stereo not given), the inhibition is -6.13%.

For the compound `CC(C)(C)c1ccc(OC2=CS(=O)(=O)c3ccccc32)cc1`, the inhibition was -36.6%.

As for `COc1cccc(/C=N/NC(=O)c2[nH]nc3c2CCc2ccccc2-3)c1O`, the inhibition was 81.1% (active).

Turning to `O=C(CNc1ccc(F)cc1F)NC(=O)NCc1ccco1`, the inhibition was -1.84%.

On to `O=C(COc1cccnc1[N+](=O)[O-])Nc1ccc(Cl)cc1F`, for which the inhibition was -19.8%.

`COc1ccc(NC(=O)CNC(=O)Cn2ccc3ccccc3c2=O)c(OC)c1`: the inhibition is -0.61%.

As to `CCOc1ccc(-n2c(O)c(/C=N/c3ccnn3Cc3ccncc3)c3ccccc3c2=O)cc1`, the inhibition is 62.7% (active).

Regarding `CCOC(=O)c1c(C)[nH]c(C(=O)NCCN2CCOCC2)c1C`, the inhibition is 17.9%.

Turning to `COC(=O)c1sc(NC(=S)NC(=O)c2ccc(C)cc2)nc1C`, the inhibition was -41.9%.

As for `CCOc1ccc(C(=O)Nc2nccs2)cc1[N+](=O)[O-]`, the inhibition was -24.3%.

For `O=C(OC12CC3CC(CC(C3)C1)C2)c1ccc(NCc2cc(O)ccc2O)cc1`, the inhibition is 70.4% (active).

As for `CC1OC2C(OC1C)N(S(C)(=O)=O)CCN2S(C)(=O)=O` (stereo not given), the inhibition was -7.55%.

As to `NC1=NC(=O)C(Cc2cccc(Cl)c2Cl)S1` (stereo not given), the inhibition is -27.7%.

As for `Cc1ccccc1C1=N/C(=C/c2cccnc2)C(=O)O1`, the inhibition is -7.01%.

On to `CC1=C(C(=O)NC2CC(C)(C)Cc3c2cnn3-c2ccc(C)cc2)OCCO1` (stereo not given), for which the inhibition is 13.4%.

As for `Cc1ccc2c(c1)N(CC(=O)NCCc1ccc(Cl)cc1)C(=O)c1cccnc1O2`, the inhibition is -9.76%.

For `Cc1ccc(-n2ncc3c2CCCC3NC(=O)c2cnccn2)cc1C` (stereo not given), the inhibition is 20.6%.

`CCCCn1c(SCC(=O)N2CCCC2=O)nc2cc(S(N)(=O)=O)ccc21`: the inhibition is 5.29%.

On to `Cc1cc(N2C(=O)C(=O)/C(=C(/O)c3ccccc3)C2c2cccc(Br)c2)no1` (stereo not given), for which the inhibition is 7.53%.

With `CCOc1ccccc1NC(=S)C(=C([O-])c1ccc2c(c1)OCCO2)[n+]1ccc(CC)cc1`, the inhibition is -43.8%.

For `Cc1cc(C)c2nc(N3CCC(C(=O)NCCN4CCOCC4)CC3)sc2c1`, the inhibition is 42.9%.

As for `NC(=O)CC(NC(=O)Cc1ccc(Br)cc1)c1ccc(NC2CC3CCC2C3)c([N+](=O)[O-])c1` (stereo not given), the inhibition is 19%.

As to `CCOC(=O)c1[nH]c2ccccc2c1N=C(C)N(CC)CC`, the inhibition is 4.83%.

As for `CCN(CC)S(=O)(=O)c1ccc(N(C)Cc2ccc(C(F)(F)F)cc2)nc1`, the inhibition is 17.7%.

`Cn1c(=O)c2c(nc(NCc3ccccc3)n2CC(N)=O)n(C)c1=O`: the inhibition is 0.59%.

With `CC(=NNC(=S)N1CCCCCC1)c1ccccn1`, the inhibition is 63.6% (active).

On to `COc1ccc(C(=O)OCC(=O)c2cc(C)n(CC3CCCO3)c2C)cc1[N+](=O)[O-]` (stereo not given), for which the inhibition was -7.49%.

In the case of `Cc1ccc(NC(=O)[C@H](Cc2ccccc2)NC(=O)C2CCNCC2)cc1`, the inhibition was 2.89%.

In the case of `O=C1/C(=C\c2cccnc2)CN(Cc2ccccc2)C/C1=C\c1cccnc1`, the inhibition was 99.3% (active).

Take `CCOC(=O)c1cnc(-n2nc(C)cc2C)nc1NNc1cc(C)nc(-c2ccccc2)n1`: the inhibition was 80% (active).

On to `COc1ccc(OC)c(CNC(=O)C2CCCN(c3nc4ccccc4o3)C2)c1` (stereo not given), for which the inhibition was 1.69%.

For the compound `Cc1nnc(SCC(=O)Nc2cccc(N)c2)n1-c1ccccc1`, the inhibition is -28.9%.

Regarding `CN1CCN(C(=O)/C(=C\c2ccc3c(c2)OCO3)NC(=O)c2cccs2)CC1`, the inhibition was -0.95%.

In the case of `CCN(Cc1cc2cc(C)ccc2[nH]c1=O)S(=O)(=O)c1ccccc1`, the inhibition is 0.68%.

For the compound `Cc1ccsc1C(=O)OCC(=O)c1cc(C)n(CC2CCCO2)c1C` (stereo not given), the inhibition was 72.1% (active).

As for `COc1ccc(N2CCN(C(=O)C3CCN(S(=O)(=O)c4ccc(C)cc4)CC3)CC2)cc1`, the inhibition was 18.7%.

`COc1ccc(C2C(C#N)=C(/N=C/N3CCOCC3)OC3=C2C(=O)CC(C)(C)C3)cc1OC` (stereo not given): the inhibition is 1.58%.

Regarding `O=c1ccc2c(-c3ccccc3S(=O)(=O)O)c3ccc(O)c(O)c3oc-2c1O`, the inhibition was 9.16%.

As to `Cc1ccc(CN2CCN(c3ncccn3)CC2)c(C)c1`, the inhibition is 1.86%.

Take `CC(NC(=O)C1CCC(CNc2c(N3CCOCC3)c(=O)c2=O)CC1)c1ccccc1` (stereo not given): the inhibition is -5.64%.

Turning to `CC(=O)c1ccc(NC(=O)Cn2c(=O)oc3ccccc32)cc1`, the inhibition is 11.6%.

For the compound `COc1cc(C(F)(F)F)nc2c(Br)c(C(C)(C)C)nn12`, the inhibition was 4.44%.

Consider `COc1ccc(CCNC(=O)C(=O)NCC2OCCN2S(=O)(=O)c2cccs2)cc1OC` (stereo not given), for which the inhibition was 1.51%.

As for `CC(=O)Nc1ccc(S(=O)(=O)N2CCN(C(=O)c3ccccc3F)CC2)cc1`, the inhibition is 4.91%.

Consider `COc1ccc(C(=O)Nc2cccc(/C=C(/CCC(=O)O)c3nc4ccccc4s3)c2)cc1`, for which the inhibition is -20.1%.

For `O=c1ccn(Cc2ccccc2Cl)cc1`, the inhibition was 17%.

`CCCC1=Nc2cc(C(=O)NCCN3CCCC3)ccc2Sc2ccccc21`: the inhibition was 18.7%.

For `C=CCO/N=C/C1=C(O)C(C(=O)OC)C(C)(C)CC1=O` (stereo not given), the inhibition is -5.83%.

Turning to `FC(F)(F)c1cccc(N/N=C/c2ccccc2)c1`, the inhibition is 2.85%.

Consider `CN(CC(=O)NC(=O)Nc1ccccc1F)Cc1ccccc1`, for which the inhibition is -0.74%.

In the case of `CC1CC2=C(CC1/C=N/NC(N)=S)C(C)(C)CCC2` (stereo not given), the inhibition is 72.7% (active).

Turning to `CN(C)c1cc[n+](Cc2ccccc2)cc1`, the inhibition is 55.3% (active).

With `CC(C)(C)OC(=O)C[C@H]1C/C=C\C[C@@H](CC(=O)N[C@H](CO)Cc2ccccc2)C(=O)NC[C@@H](c2ccccc2)OC1=O`, the inhibition was 4.33%.

Consider `COc1cccc(CN(C)C(=O)CC23CC4CC(CC(C4)C2)C3)c1OC`, for which the inhibition is -2.54%.

Consider `Cn1c(=O)c2c(nc(NCCc3ccccc3)n2Cc2ccccc2)n(C)c1=O`, for which the inhibition was 62.7% (active).

As to `CCc1ccc(C2C(C#N)=C(N)N(N(C)C)C3=C2C(=O)CCC3)s1` (stereo not given), the inhibition is -0.42%.

On to `Cc1ccc(-c2nc(CSCC(=O)NC3CCN(Cc4ccccc4)CC3)c(C)o2)cc1`, for which the inhibition is 67.4% (active).

In the case of `CN1CCN(c2cc(=O)n(-c3ccc(Cl)cc3)c(=O)[nH]2)CC1`, the inhibition is 7.35%.

In the case of `OC(c1ccc(Cl)cc1)C(CN1CCOCC1)c1ccccc1` (stereo not given), the inhibition is -27.6%.
